# Most compounds without a hit are left out; they make up all but 22% or so of the library.
# CYP2C19 inh: blockers of cytochrome P450 2C19 activity – biochemical, luminescence, ADME assay, primary screen; P33261; AID 778, 2007; inhibition, % at 5 µM; hit rate 21% among 96,000; CYP2C19 Supersomes, luciferin-H EGE luminescence, 30 min;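 active = CYP2C19 inhibition above a set limit at 5 µM in the primary screen, cut at about 50% in these data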;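 also: plate controls were negative control wells for no effect and 2.5 mM tranylcypromine positive control for full effect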
# Target sequence (P33261 whole entry, looked up): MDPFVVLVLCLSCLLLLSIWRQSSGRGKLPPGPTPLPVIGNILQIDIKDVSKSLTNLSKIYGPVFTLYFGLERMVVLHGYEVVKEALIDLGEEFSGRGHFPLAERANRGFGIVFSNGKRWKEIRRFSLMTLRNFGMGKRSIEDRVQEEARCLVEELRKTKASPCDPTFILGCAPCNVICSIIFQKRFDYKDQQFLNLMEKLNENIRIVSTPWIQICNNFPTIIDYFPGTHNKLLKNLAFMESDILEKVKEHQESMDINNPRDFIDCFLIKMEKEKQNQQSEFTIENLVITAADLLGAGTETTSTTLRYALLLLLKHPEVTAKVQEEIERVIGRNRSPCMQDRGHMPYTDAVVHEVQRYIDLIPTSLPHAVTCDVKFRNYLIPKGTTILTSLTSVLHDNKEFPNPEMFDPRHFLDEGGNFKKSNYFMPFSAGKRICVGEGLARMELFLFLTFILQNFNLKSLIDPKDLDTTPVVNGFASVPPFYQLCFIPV
# CYP2C9 act: human CYP2C9 activators, primary screen, biochemical, luminescence. activation factor at 5 µM. hit rate 1.4% among 96,000. Cytochrome P450 2C9 (Homo sapiens), P11712. AID 1024, 2008. recombinant CYP2C9, luciferin-H conversion; stronger effect = higher value; factor 1 = untreated enzyme, 0 = blocked;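 active = activation factor of 2 or more for CYP2C9 at a 5 µM dose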;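 also: 0 = sulfaphenazole-blocked wells and 1 = vehicle-only wells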
# E-sel TNF inh: E-selectin induction blockers in HUVEC – imaging, immunofluorescence, high content, primary screen | HUVEC TNFa-induced E-selectin immunofluorescence | inhibition, % at 2 µM | hit rate 0.71% among 120,000 | AID 1246, 2008;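 active = inhibition above the batch mean plus 3 SD, and confirmed as a hit on visual image review, cut at about 43% in these data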;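 also: 0% = TNF-stimulated DMSO wells and 100% = unstimulated control wells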
# CYP2C9 inh: blockers of cytochrome P450 2C9 activity – biochemical, luminescence, ADME assay, primary screen; hit rate 20% among 96,000; inhibition, % at 5 µM; CYP2C9 Supersomes, luciferin-H conversion; P11712; AID 777, 2007;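 active = blocking of liver enzyme CYP2C9 beyond about 50% at 5 µM, limit read from the data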
# cytoskel mod: modifiers of F-actin cytoskeleton organization, primary screen, imaging, HUVEC, phalloidin staining, high-content imaging. HUVEC TNFa F-actin phalloidin imaging. hit rate 0.18% among 91,000. inhibition, % at 2 µM. AID 836, 2007;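 active = inhibition above the batch mean plus 3 SD and confirmed as a hit by visual image inspection, cut at about 30% in these data, passing the limit was not always enough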
# CYP2C19 act: human CYP2C19 activators, primary screen, biochemical, luminescence; 96,000 tested, under 10 active; activation factor at 5 µM; Cytochrome P450 2C19 (Homo sapiens), P33261; recombinant CYP2C19, luciferin-H EGE luminescence; stronger effect = higher value; 0 = fully inhibited enzyme, 1 = untreated enzyme;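 active = activation factor of at least 2 at 5 µM in the primary screen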;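 also: 0 = wells with 2.5 mM tranylcypromine and 1 = vehicle-only wells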
# Starred values were filed as active, the others as inactive; nt = no result given.
SMILES,CYP2C19 inh,CYP2C9 act,E-sel TNF inh,CYP2C9 inh,cytoskel mod,CYP2C19 act
Cc1ccc(/C(O)=C2/C(=O)C(=O)N(CCCn3ccnc3)C2c2ccccn2)cc1 (configuration not stated),11.4,0.8,-31.8,20.3,20.2,0.9
O=C(Nc1nccs1)c1ccccn1,nt,nt,21.3,nt,nt,nt
Cc1nc2ncnn2c(N2CCC(C(=O)NC3CCCC3)CC2)c1Cc1ccccc1,66.3*,0.4,-9.7,60.0*,-8.1,0.3
CCOC(=O)C1CCCN(c2c(N3CCOCC3)c(=O)c2=O)C1 (configuration not stated),-15.6,1.2,9.9,-16.1,3.6,1.2
CCCNC(=O)c1ccccc1NC(=O)c1ccc(CSc2ccccc2)cc1,74.5*,0.2,22.5,79.0*,2.2,0.3
O=S(=O)(Nc1nc2ccccc2s1)c1ccc(Cl)s1,65.4*,0,-1.4,95.4*,9.1,0.3
CCOC(=O)c1cccc(NC(=O)C2(S(=O)(=O)c3ccc(C)cc3)CC2)c1,nt,nt,-1.0,nt,nt,nt
CC(=O)Nc1cc(NC(=O)C2C3C=CC(C3)C2C(=O)O)ccc1Cl (configuration not stated),nt,nt,-5.4,nt,15.0,nt
COc1ccc(OCCOC(=O)c2cccc(-n3cnnn3)c2)cc1,66.2*,0.4,-10.0,58.1*,12.8,0.3
O=S(=O)(N/N=C/c1c(F)cccc1Cl)c1ccccc1,66.0*,0.8,8.4,20.7,-22.2,0.3
CCCCN=C(C)C1=C(O)CSC1=O,13.3,0.9,-8.2,5.8,-7.4,0.9
CCN(CC)c1nc(C)c2c(c1C#N)CC(C)(C)OC2,20.6,0.8,nt,22.2,7.0,0.8
FC(F)(F)c1cccc(Oc2ccc3c(C(F)(F)F)cc(C(F)(F)F)nc3n2)c1,10.7,0.7,35.6,26.5,4.7,0.9
O=C(CSCc1ccc(F)cc1)N1CCN(c2ccc(F)cc2)CC1,33.1,0.8,-19.4,17.7,13.4,0.7
O=C(CSc1nc2cc(Cl)ccc2o1)NCCc1ccccc1,50.9*,0.3,-1.3,65.1*,8.6,0.5
Cc1ccc(C)n1-c1nc(=S)[nH][nH]1,76.1*,0.1,0.1,87.7*,1.9,0.2
O=C1C2C3C=CC(CC3)C2C(=O)N1/N=C/c1ccc(O)cc1 (configuration not stated),27.8,2*,-40.7,-95.9,4.9,0.7
CCCCN(C(=O)CSc1nnc(Nc2ccc(C)c(C)c2)s1)c1c(N)n(Cc2ccccc2)c(=O)[nH]c1=O,26.9,0.7,2.7,27.0,-7.9,0.7
CCOC(=O)N1CCC(N2C(=O)c3ccccc3C2Nc2cc(Cl)c(OC)cc2OC)CC1 (configuration not stated),30.0,0.4,nt,60.4*,-13.9,0.7
CCCCn1c(CN2CCN(c3cccc(Cl)c3)CC2)nc2c1c(=O)n(C)c(=O)n2C,56.3*,0.1,-10.6,85.3*,12.9,0.4
Cc1nn(-c2ccccc2)c(Cl)c1/C=C/C(=O)c1ccccc1,70.3*,0.3,15.5,65.8*,5.3,0.3
CCc1nc(SCC(=O)Nc2nccs2)c2oc3ccccc3c2n1,37.7,0.2,-11.8,75.7*,nt,0.6
O=C(OCc1ccc(Cl)cc1)c1cccnc1Cl,nt,nt,20.2,nt,nt,nt
Cc1ccccc1-n1nc2c(c1NC(=O)c1ccc(Br)o1)CSC2,15.2,0.4,nt,56.8*,21.7,0.8

# Screening results from PubChem BioAssay.
